Key:
[1] = tested on: U-2932; assay: growth inhibition by drug alone (1 - RLU/untreated control) (fraction); higher = stronger inhibition; conditions: 177Lu-lilotomab satetraxetan 0 ug/ml
How it was run: (§1)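 RIVA or U-2932 cells, untreated or pretreated 18 h with a radiolabelled anti-CD37 antibody conjugate (~600 MBq/mg; 0.5 µg/ml RIVA, 1 µg/ml U-2932), were washed and seeded at 3,000 cells/well on plates pre-printed with the Selleck Cambridge Cancer Compound library. Doses were 10/100 nM (RIVA) or 10/1,000 nM (U-2932). RealTime-Glo luminescence was read daily from day 3 after 1 h at 37°C. Growth inhibition is 1 − RLU/mean of 48 untreated no-drug wells per plate.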

[2] = tested on: RIVA; assay: as above; conditions: 177Lu-lilotomab satetraxetan 0 ug/ml
How it was run: as §1

[3] = tested on: U-2932; assay: growth inhibition by drug plus 177Lu-lilotomab satetraxetan (1 - RLU/untreated control) (fraction); higher = stronger inhibition; conditions: 177Lu-lilotomab satetraxetan 1 ug/ml
How it was run: as §1

[4] = tested on: RIVA; assay: as above; conditions: 177Lu-lilotomab satetraxetan 0.5 ug/ml
How it was run: as §1

Compound	growth inhibition by drug alone ([1]; 10 nM, time (day): 3)	growth inhibition by drug alone ([1]; 10 nM, time (day): 4)	growth inhibition by drug alone ([1]; 10 nM, time (day): 5)	growth inhibition by drug alone ([1]; 10 nM, time (day): 6)	growth inhibition by drug alone ([1]; 1000 nM, time (day): 3)	growth inhibition by drug alone ([1]; 1000 nM, time (day): 4)	growth inhibition by drug alone ([1]; 1000 nM, time (day): 5)	growth inhibition by drug alone ([1]; 1000 nM, time (day): 6)	growth inhibition by drug alone ([2]; 10 nM, time (day): 3)	growth inhibition by drug alone ([2]; 10 nM, time (day): 4)	growth inhibition by drug alone ([2]; 10 nM, time (day): 5)	growth inhibition by drug alone ([2]; 10 nM, time (day): 6)	growth inhibition by drug alone ([2]; 100 nM, time (day): 3)	growth inhibition by drug alone ([2]; 100 nM, time (day): 4)	growth inhibition by drug alone ([2]; 100 nM, time (day): 5)	growth inhibition by drug alone ([2]; 100 nM, time (day): 6)	growth inhibition by drug plus 177Lu-lilotomab satetraxetan ([3]; 10 nM, time (day): 3)	growth inhibition by drug plus 177Lu-lilotomab satetraxetan ([3]; 10 nM, time (day): 4)	growth inhibition by drug plus 177Lu-lilotomab satetraxetan ([3]; 10 nM, time (day): 5)	growth inhibition by drug plus 177Lu-lilotomab satetraxetan ([3]; 10 nM, time (day): 6)	growth inhibition by drug plus 177Lu-lilotomab satetraxetan ([3]; 1000 nM, time (day): 3)	growth inhibition by drug plus 177Lu-lilotomab satetraxetan ([3]; 1000 nM, time (day): 4)	growth inhibition by drug plus 177Lu-lilotomab satetraxetan ([3]; 1000 nM, time (day): 5)	growth inhibition by drug plus 177Lu-lilotomab satetraxetan ([3]; 1000 nM, time (day): 6)	growth inhibition by drug plus 177Lu-lilotomab satetraxetan ([4]; 10 nM, time (day): 3)	growth inhibition by drug plus 177Lu-lilotomab satetraxetan ([4]; 10 nM, time (day): 4)	growth inhibition by drug plus 177Lu-lilotomab satetraxetan ([4]; 10 nM, time (day): 5)	growth inhibition by drug plus 177Lu-lilotomab satetraxetan ([4]; 10 nM, time (day): 6)	growth inhibition by drug plus 177Lu-lilotomab satetraxetan ([4]; 100 nM, time (day): 3)	growth inhibition by drug plus 177Lu-lilotomab satetraxetan ([4]; 100 nM, time (day): 4)	growth inhibition by drug plus 177Lu-lilotomab satetraxetan ([4]; 100 nM, time (day): 5)	growth inhibition by drug plus 177Lu-lilotomab satetraxetan ([4]; 100 nM, time (day): 6)
CN1C(=O)C(Cc2c[nH]c3ccccc23)NC1=S (stereo unspecified) [Necrostatin-1]	0.00216	-0.00946	-0.022	-0.0551	-0.0606	-0.0746	-0.132	-0.0624	-0.0747	-0.159	-0.218	-0.441	-0.34	-0.362	-0.408	-0.562	-0.059	-0.0156	0.00349	0.0946	-0.0506	0.00685	0.0586	0.224	0.451	0.501	0.519	0.523	0.368	0.476	0.476	0.476
CC(C)(C)c1cnc(CSc2cnc(NC(=O)C3CCNCC3)s2)o1	-0.112	-0.121	-0.0865	-0.0439	0.946	0.962	0.971	0.978	-0.214	-0.262	-0.264	-0.28	-0.524	-0.411	-0.58	-0.723	-0.136	-0.0562	0.00872	0.121	0.955	0.966	0.975	0.983	0.484	0.533	0.556	0.564	0.267	0.359	0.373	0.353
CCCC(=O)[O-].[Na+] [Sodium butyrate]	-0.0432	-0.057	-0.0778	-0.0762	-0.0747	-0.0522	-0.0783	-0.149	-0.23	-0.252	-0.304	-0.546	-0.245	-0.343	-0.3	-0.374	-0.0586	-0.0574	-0.0479	-0.015	-0.0238	0.0387	0.0442	0.139	0.36	0.484	0.502	0.51	0.431	0.486	0.506	0.493

Source: the supplement of paper PMC6897291
